DT40 TDP1 CPT: qHTS for Inhibitors of human tyrosyl-DNA phosphodiesterase 1 (TDP1): qHTS in cells in presence of CPT; Potency, µM (top dose mostly 46.2 µM), inactives show top-dose activity change, negative = growth inhibition, hits mostly inhibitors; chicken DT40 Tdp1-/-;hTDP1 cells + 20 nM CPT, ATP luminescence, 48 h; hit rate 12% among 420,000; AID 686979, 2013; also: potency is read from the fitted curve at half-maximal effect; nearly all actives have a fitted effect of over 55% in size
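Cell growth measured by CellTiter-Glo luminescence after a minimum 48 h, 37 C compound exposure with 20 nM CPT in Tdp1-knockout DT40 cells stably expressing hTDP1, seeded 400/well; qHTS titration format.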
HT1080-NT tox: qHTS for induction of synthetic lethality in tumor cells producing 2HG: qHTS for the HT-1080-NT fibrosarcoma cell line | HT-1080-NT fibrosarcoma viability, CellTiter-Glo ATP luminescence, 48 h | AID 686970, 2013 | hit rate 1.6% among 360,000 | Potency, µM (doses to about 46.1 µM), inactives show at the highest dose activity, negative = less viability, usual class: cytotoxic;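 also: NT is the 2HG producing partner of a matched IDH1 knockdown line; potency is read from the fitted curve at half-maximal effect; 0% = DMSO-treated cells and -100% = media-only wells without cells; nearly all actives have a fitted effect of over 55% in size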
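HT-1080-NT fibrosarcoma cells (2HG-overproducing), 750 cells/well in RPMI with 5% FBS, dosed after 2 h and incubated 48 h at 37C. CellTiter-Glo luminescence normalized to DMSO and no-cell wells; concentration-response curves fitted and classed.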
TDP1 cell noCPT: qHTS for Inhibitors of human tyrosyl-DNA phosphodiesterase 1 (TDP1): qHTS in cells in absence of CPT; AID 686978, 2013; DT40 Tdp1-/- hTDP1 cells, no CPT, ATP luminescence, 48 h; Potency, µM (highest dose often 46.2 µM), for inactives: at the highest dose activity change, negative = growth inhibition, actives largely listed as inhibitors; hit rate 15% among 420,000; also: potency is read from the fitted curve at half-maximal effect; nearly all actives have a fitted effect of over 55% in size
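Growth kinetics read by CellTiter-Glo luminescence after ≥48 hr at 37 °C. Cells: DT40 Tdp1-/- stably carrying human TDP1, 400 per well, compound exposure in the absence of CPT (DMSO vehicle).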
IL1B secr inh: qHTS for Inhibitors of Inflammasome Signaling: IL-1-beta AlphaLISA Primary Screen; THP-1 LPS/ATP IL-1B secretion, AlphaLISA, 16 h; hits give low values; activity change, % at 57.5 µM; hit rate 4.7% among 360,000; AID 743279, 2014; in the data active = activity change below about -50%; inconclusive = mostly about -30% to -49%
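THP-1 cells pretreated 1 hr with compounds (up to 57.5 uM final), then stimulated with LPS (250 ng/mL final) plus ATP (1.25 mM final); secreted IL-1B measured by AlphaLISA after 16 hr, decreased signal indicating inhibition.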
HT1080 IDH1KD tx: qHTS for induction of synthetic lethality in tumor cells producing 2HG: qHTS for the HT-1080-IDH1KD cell line; HT-1080 IDH1 knockdown viability, ATP luminescence, 48 h; Potency, µM (titrated, usually from 46.1 µM), inactives show at the highest dose activity, negative = toxicity, most hits filed as cytotoxic; hit rate 2% among 360,000; AID 686971, 2013;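 also: potency is read from the fitted curve at half-maximal effect; 0% = DMSO wells and -100% = cell-free medium wells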
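% activity derives from luminescence (CellTiter-Glo), normalised to DMSO and no-cell wells. HT-1080-IDH1KD cells, 750/well, had 48 h compound exposure at 37 °C.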
Active calls of the source: *; i = inactive; ? = inconclusive; . = no result given; [ ] = dose if it differs, or a comment. A selection: hits, their analogues and other compounds. The true share with any hit is near 19%. Unless noted, calls follow the shape of the dose curve; as a rule, active = well fitted curve in the direction sought with a large enough effect; inconclusive = small, poorly fitted or top-dose-only effect, or another doubt; inactive = no such curve, though single readings can be large; an effect the other way counts as inactive or inconclusive. Unless noted, % is scaled to controls: 0 for no effect and ±100 for the full control effect.

SMILES | DT40 TDP1 CPT | HT1080-NT tox | TDP1 cell noCPT | IL1B secr inh | HT1080 IDH1KD tx
CCOc1cc(C#N)c(NC(=O)c2ccco2)cc1OCC | 12µM* | ? | 6.5µM* | 21 | ?
Cc1ccc2[nH]c(CSc3nnc(NC(=O)COc4ccccc4)s3)cc(=O)c2c1 | -23% | . | -10% | . | .
NC(N)=N/N=C/c1ccc2cccc(OCc3ccccc3)c2n1 | 9.2µM* | 23µM* | 7.3µM* | -96* | ?
O=C(O)COc1ccccc1/C=N/NC(=O)COc1ccc(-c2ccccc2)cc1 | 3% | 5% | 29µM* | -15 | -4%
CCC(C(=O)N1CCOCC1)n1nc(C)n2c(cc3cc(C)ccc32)c1=O (stereo unspecified) | -16% | 23% | 0% | -9 | 2%
O=C(COc1ccccc1)NNc1nc2c(F)cc(F)cc2s1 | -2% | 11% | -3% | 8 | 0%
COC(=O)CSC1=C(C#N)C(c2ccc(C)o2)CC(=O)N1 (stereo unspecified) | 15µM* | ? | 2.9µM* | 5 | 7.3µM*
NC(=S)Nc1ccc(Cl)c(Cl)c1 | 12µM* | -14% | 9.2µM* | -8 | -2%
CCC(C)Sc1ccc([C@H]2N[C@@](Cc3ccccc3)(C(=O)OC)[C@H]3C(=O)N(C)C(=O)[C@@H]23)cc1 (stereo partly specified) | ? | -3% | ? | ? | -9%
COC(=O)c1nn(-c2ccc(OC)cc2)c(=O)c2c(N)sc(C)c12 | 23µM* | 7% | 16µM* | -1 | 10%
CCCC(=O)N1CCN(c2nnc(-c3ccccc3)c3ccccc23)CC1 | -19% | -1% | -14% | -51* | 0%
COc1ccc(CN(C)CCc2ccccn2)cc1OC | -25% | 12% | -7% | 12 | 20%
COc1ccccc1NC(=O)c1cccs1 | -6% | -3% | -10% | 3 | 9%
O=C(c1ccc2c(c1)N(Cc1cccc(Cl)c1)C(=O)c1ccccc1S2(=O)=O)N1CCC(Cc2ccccc2)CC1 | 4.1µM* | . | 4.1µM* | . | .
O[Si](CCCN1CCCCC1)(c1ccc(F)cc1)C1CCCCC1 (stereo unspecified) | ? | ? | 26µM* | ? | 21µM*
O=C(NC1CCCCC1)c1cc(C2CC2)nn1-c1ccccc1 | 16µM* | 4%[9.24 µM] | 16µM* | -21 | 8%
CCCCN(CC)CCCNC(=O)C1CCN(c2ncnc3c2sc2cccc(F)c23)CC1 | 18µM* | 21µM* | 29µM* | -97* | 21µM*
O=C(Nc1ccc([N+](=O)[O-])cc1)N1CCCCCC1 | -26% | 14% | 8% | -1 | 10%
CCc1ccc(CNC(=O)C2CCCN(S(=O)(=O)c3ccc4c(ccn4C)c3)C2)cc1 (stereo unspecified) | 21µM* | . | 15µM* | . | .
COC(=O)c1c(NC(=O)CCS(=O)(=O)c2ccccc2)sc2c1CCN(C)C2 | 5.8µM* | 15% | 3.7µM* | ? | 16%
CC1=Nc2ccccc2/C1=C/c1c(C)[nH]c2ccccc12 | ? | ? | 16µM* | -72* | ?
COc1ccc(-n2c(=O)c3sc4ccccc4c3n(CC(=O)Nc3ccccc3F)c2=O)cc1 | -5% | . | -2% | . | .
Cc1ccc(C2C(=O)N(C3CCCC3)CC(=O)N2C2CCCCC2)cc1 (stereo unspecified) | -25% | -7% | ? | -12 | -8%
CC(C)C(C(=O)NC1CCCC1)N(CC1CCCO1)C(=O)CNS(=O)(=O)c1ccccc1 (stereo unspecified) | -5% | 1% | -1% | 3 | 13%
CC(C)[n+]1ccn(C2=C([O-])c3ccccc3C(=O)/C2=N\S(=O)(=O)c2ccccc2)c1 | ? | 23µM* | 18µM* | . | 23µM*
SMILES | DT40 TDP1 CPT | HT1080-NT tox | TDP1 cell noCPT | IL1B secr inh | HT1080 IDH1KD tx
O=C(c1cccc(F)c1)N1CCC2(CC1)CN(c1ncccn1)C2 | ? | . | -17% | . | .
CCOC(=O)CSc1n[nH]c(NS(=O)(=O)c2ccccc2C(F)(F)F)n1 | 8% | -3% | -5% | -77* | 2%
COCC1CCN(Cc2cn(-c3ccccc3F)nc2-c2cc(C)sc2C)CC1 | ? | 0% | ? | -5 | -10%
N#Cc1ccc(C(=O)N2CCCCC2c2cc(C(=O)Nc3cccc(C#N)c3)no2)cc1 (stereo unspecified) | ? | 14% | ? | -30 | 3%
CCN(CC)c1nc(OCCNC(=O)Nc2ccccc2)nc(N(CC)CC)n1 | ? | 21µM* | ? | -63* | 18µM*
COc1ccc(N2CCN(C(CNC(=O)C(=O)NCc3ccc(C)cc3)c3cccnc3)CC2)cc1 (stereo unspecified) | 8.2µM* | . | 7.3µM* | . | .
CCOc1ccc(CNC(=S)N/N=C/c2ccc(OC)c(OC)c2)cc1 | -17% | -1% | ? | 0 | 16%
CCOc1ccc(S(=O)(=O)Nc2cc(Cl)ccc2O)cc1 | ? | ? | ? | 19 | 23µM*
COc1ccc(-c2cc(-c3ccc(C)cc3)n[nH]2)c(O)c1 | 26µM* | 3% | ? | 6 | ?
O=C(CSc1ccc(-c2cccnc2)nn1)Nc1ccccc1C(F)(F)F | -24% | -7% | -2% | i | -12%
Cc1ccc(-c2[nH]c3cc(C(=O)NCCCn4ccnc4)ccc3c(=O)c2O)cc1 | 5% | -2% | 2% | 45 | 9%
Cc1ccc(S(=O)c2ccc(NC(=O)C3CC3)cc2C#N)cc1 (stereo unspecified) | 18µM* | -11% | 23µM* | 15 | -22%
Cc1cc(Cl)c(OCCCNC2CCCC2)c(Br)c1 | ? | ? | ? | -73* | 21µM*
CC(=O)N1c2ccc(S(=O)(=O)NCC3CCC(C(=O)NCCC(C)C)CC3)cc2CC1C (stereo unspecified) | 15µM* | . | 16µM* | . | .
OC(COC(c1ccc(F)cc1)c1ccc(F)cc1)CN1CCCC(C(F)(F)F)C1 (stereo unspecified) | 3% | 0% | ? | 5 | 8%
COc1cc(/C=N/NC(=O)c2cc(-c3cccn3C)n[nH]2)cc(OC)c1OC | 21µM* | 2% | 21µM* | -85* | -7%
O=[N+]([O-])c1ccc(-[n+]2ccc3ccccc3c2)c([N+](=O)[O-])c1 | 1µM* | ? | 1.3µM* | -105* | ?
COc1cccc(-c2cc(N(C)Cc3ccco3)ncn2)c1 | -25% | . | -19% | . | .
CCCc1cnc2c(c1SCC(=O)NCc1ccc(C)cc1)c(=O)n(C)c(=O)n2C | -8% | . | -17% | . | .

Assay outcomes (PubChem)
